Among the test systems are DU-145 prostate; K-562 leukemia; MALME-3M melanoma; MDA-MB-231 breast; RXF 393 renal; SF-268 CNS; SF-295 CNS; SF-539 CNS; UACC-257 melanoma; M14 melanoma; HT29 colon; SNB-75 CNS; SNB-19 CNS; U251 CNS; PC-3 prostate; SK-MEL-5 melanoma; UACC-62 melanoma; LOX IMVI melanoma; SK-MEL-28 melanoma.
Holding throughout (assay): NCI-60 one-dose screen, 48 h (100 = growth as untreated, 0 = no growth, -100 = all killed)
What all share (conditions): 10 µM unless noted

Compounds without any hit were thinned out: in the full panel of roughly 83,000, 20% have a hit.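 The test compound was applied at a single concentration to cells in 96-well plates for 48 hours, and percent growth was recorded.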 Unmarked numbers belong to inactive results. Calls of active or inactive are those of the source. Rule for the calls: active = growth percent below 10; inactive = the rest.

In the case of `COc1cc2oc(-c3cccc(NC(=O)[C@@H](N)C(C)C)c3)cc(=O)c2c(OC)c1OC`, the growth in the test with DU-145 prostate is 105%; in the test on K-562 leukemia, 105%; with MALME-3M melanoma, 110%; in the test with MDA-MB-231 breast, 99.2%; in the test with RXF 393 renal, 107%; in the test with SF-268 CNS, 107%. Moreover, the growth in the test with SF-295 CNS was 96.7%; in the test with SF-539 CNS, 95.9%; in the test on UACC-257 melanoma it was 108%; in the test on M14 melanoma, 111%; in the test with HT29 colon it was 107%; in the test with SNB-75 CNS, 124%. Also, the growth with SNB-19 CNS was 95.4%; with U251 CNS, 92.3%; with PC-3 prostate it was 106%; in the test with SK-MEL-5 melanoma it was 99.1%; in the test on UACC-62 melanoma, 91.3%; in the test with LOX IMVI melanoma, 94.4%. Further, the growth in the test on SK-MEL-28 melanoma is 111%.
With `O=C(CCCCCCNC(=O)c1csc(Br)n1)NO`, the growth in the test on DU-145 prostate was 26.7%; in the test with K-562 leukemia, 13.8%; in the test with MALME-3M melanoma it was 8.89% (active); in the test with MDA-MB-231 breast it was 50.2%; with RXF 393 renal it was 3.36% (active); in the test on SF-268 CNS, 69.4%. Moreover, the growth in the test with SF-295 CNS is 52%; in the test on SF-539 CNS it was 36.7%; in the test on UACC-257 melanoma it was 18.4%; in the test on M14 melanoma, 29.4%; in the test with HT29 colon it was 17.2%; in the test with SNB-75 CNS, 19.4%. Further, the growth in the test with SNB-19 CNS was 59.7%; in the test with U251 CNS, 49.3%; in the test with PC-3 prostate it was 47.4%; in the test on SK-MEL-5 melanoma, 17.7%; in the test with UACC-62 melanoma, 14.4%; in the test on LOX IMVI melanoma, 13.8%. For the same molecule, the growth with SK-MEL-28 melanoma is 29.3%.
With `COc1cccc2c1C=CC1(O2)Oc2cccc(OC)c2C=C1C` (stereo unspecified), the growth in the test on DU-145 prostate is 31.5%; in the test on K-562 leukemia it was 8.28% (active); with MALME-3M melanoma, 60.4%; in the test with MDA-MB-231 breast, 0.892% (active); in the test with RXF 393 renal it was -18.2% (active); in the test on SF-268 CNS it was 55.3%. In addition, the growth was 6.46% (active) in the test with SF-295 CNS; -9.43% (active) in the test with SF-539 CNS; 73.9% in the test with UACC-257 melanoma; 1.02% (active) with M14 melanoma; 6.27% (active) in the test with HT29 colon; -8.19% (active) with SNB-75 CNS. Besides, the growth in the test on SNB-19 CNS is 22.8%; in the test on U251 CNS it was 16.8%; in the test with PC-3 prostate, 31.4%; with SK-MEL-5 melanoma, 24.6%; with UACC-62 melanoma, 13.1%; in the test on LOX IMVI melanoma it was 24.5%. Also, in the test with SK-MEL-28 melanoma, the growth is 58.4%.
For the molecule `CC(C)NC(=O)c1cc(-c2ccc(NC(=O)Nc3ccc(F)cc3)cc2)nc2cccnc12`, the growth in the test with DU-145 prostate is 114%; in the test with K-562 leukemia, 110%; with MALME-3M melanoma, 118%; in the test on MDA-MB-231 breast, 97.8%; in the test with RXF 393 renal, 123%; in the test on SF-268 CNS, 109%. Also, the growth is 97.7% in the test on SF-295 CNS; 102% in the test on SF-539 CNS; 102% in the test with UACC-257 melanoma; 102% in the test on M14 melanoma; 104% in the test on HT29 colon; 101% in the test on SNB-75 CNS. The growth was 99.9% in the test with SNB-19 CNS; 104% in the test on U251 CNS; 96.7% in the test on PC-3 prostate; 101% in the test on SK-MEL-5 melanoma; 96% in the test with UACC-62 melanoma; 98% with LOX IMVI melanoma. Moreover, the growth with SK-MEL-28 melanoma was 107%.
As to `C#Cc1cc(C(=O)Nc2ccc(CNCCN3CCOCC3)c(C(F)(F)F)c2)ccc1C`, the growth with DU-145 prostate was 97%; with K-562 leukemia it was 67.1%; with MALME-3M melanoma, 92.1%; in the test on MDA-MB-231 breast it was 90.3%; in the test on RXF 393 renal it was 74.7%; with SF-268 CNS, 86.3%. The growth in the test with SF-295 CNS is 99.6%; with SF-539 CNS it was 93.6%; in the test with UACC-257 melanoma, 98.6%; in the test on M14 melanoma, 101%; in the test on HT29 colon, 68.8%; with SNB-75 CNS it was 76%. The growth in the test on SNB-19 CNS was 96.1%; in the test on U251 CNS, 80.7%; in the test on PC-3 prostate, 89.3%; in the test on SK-MEL-5 melanoma it was 94.2%; in the test on UACC-62 melanoma it was 93.9%; in the test on LOX IMVI melanoma, 1.04% (active). Besides, the growth in the test on SK-MEL-28 melanoma was 93.6%.
On to `CN1CCN(c2ccc(Nc3nc(NCCNS(=O)(=O)c4ccc5ccccc5c4)c4sccc4n3)cc2)CC1`, for which the growth was 84% with DU-145 prostate; 1.59% (active) in the test on K-562 leukemia; 2.39% (active) in the test with MALME-3M melanoma; 74.3% with MDA-MB-231 breast; 29.4% with RXF 393 renal; 63.3% in the test on SF-268 CNS. Moreover, the growth in the test with SF-295 CNS is 102%; in the test with SF-539 CNS, 65%; with UACC-257 melanoma, 65.7%; in the test with M14 melanoma, -82.6% (active); in the test with HT29 colon, 8.55% (active); in the test on SNB-75 CNS, 78%. For the same molecule, the growth with U251 CNS is 13.4%; in the test on PC-3 prostate it was 76%; in the test on SK-MEL-5 melanoma, 86.1%; in the test with UACC-62 melanoma it was 66.5%; with SK-MEL-28 melanoma it was 74.4%.
`CCOC(=O)c1cccc(NC2=C(Cl)C(=O)C(C)=C(C)C2=O)c1`: the growth is 104% with DU-145 prostate; 0.169% (active) in the test with K-562 leukemia; 104% in the test on MALME-3M melanoma; 28% in the test with MDA-MB-231 breast; 102% in the test on RXF 393 renal; 92.8% in the test with SF-268 CNS. Besides, the growth with SF-295 CNS was 102%; with SF-539 CNS, 95.8%; with UACC-257 melanoma it was 93.3%; in the test with M14 melanoma it was 100%; with HT29 colon, 110%; in the test with SNB-75 CNS it was 104%. Further, the growth is 96.5% in the test on SNB-19 CNS; 90.9% in the test with U251 CNS; 85.6% in the test on PC-3 prostate; 100% in the test on SK-MEL-5 melanoma; 94.7% in the test with UACC-62 melanoma; 91.9% in the test on LOX IMVI melanoma. In the test with SK-MEL-28 melanoma, the growth was 110%.

For the origin of these results see PubChem BioAssay (NCI).
